Pf Dd2 inh = Plasmodium falciparum Dd2 growth inhibition. P. falciparum Dd2 growth, SYBR Green, 72 h. Potency, µM (top dose mostly 28.9 µM), for inactives: top-dose activity, negative = inhibition, hits mostly inhibitors. actives 4.3% (n = 120,000); active = well fitted inhibition curve with a large enough effect;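 note: plate controls were DMSO vehicle for no effect and reference drug for full effect; nearly all actives have a fitted effect of over 65% in size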
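Infected erythrocytes (Dd2, 0.3% parasitemia, 2.5% hematocrit final) are added to compound in RPMI-1640/Albumax II medium, grown 72 h at 37C in low oxygen, then lysed with saponin/Triton-X containing SYBR Green and read by fluorescence.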
* marks the source's active call; other numbers are inactive results; i = inactive; [ ] = dose if it differs, or a comment. This excerpt belongs to a sample that is enriched for hits. Potency is the fitted concentration of half-maximal effect.

SMILES | Pf Dd2 inh
COc1cc(C2C(C(=O)OCC(C)C)=C(C)N=C3SCCC(=O)N32)ccc1OCc1ccccc1 (configuration not stated) | -0.8%
CCSc1ncc(Cl)c(C(=O)Nc2c(C(=O)c3ccc(C)c(F)c3)oc3ccccc23)n1 | 116.0%
COc1ccc(-c2noc([C@@H]3CCCN3C(=O)c3cc(Cl)ccc3OC)n2)cc1 | -9.4%
COc1ccc(CCNC(=O)CC2CCOCC2)cc1OC | 51.8%
O=C1NCCCCCCN(C(=O)NCc2ccc(F)cc2)[C@H]2CCCC[C@@H]12 | -15.4%
CC1CCN(S(=O)(=O)c2ccc3c(c2)oc(=O)n3CC(=O)NCc2ccc(F)cc2)CC1 | 5.62µM*
COc1ccc(N2CCN(C(=O)CCS(=O)(=O)c3cc(Br)cc4c3N(C(=O)C3CC3)CC4)CC2)cc1 | 5.01µM*
O=C1CCN(C(=O)c2ccco2)CCCC(CO)CCN1 (configuration not stated) | 45.7%
Cc1cccc(CN2CCN(Cc3nc(-c4cccs4)oc3C)CC2CCO)n1 (configuration not stated) | 11.2µM*
Cc1cc(C)cc(-n2nnc(-c3nc(-c4ccccc4F)no3)c2C)c1 | 2.8%
Cc1cnc(-c2ccncc2)n1CCNC(=O)CCC1CCCC1 | -2.1%
Cn1nccc1C(=O)N1CCCCCCNC(=O)[C@@H]2C[C@@H](c3nc(Cc4ccccc4)no3)C[C@@H]21 | -17.4%
CC(=O)N1CCC2(CC1)C(=O)NCN2Cc1ccc(Cl)cc1 | 1.0%[44.1 µM]
COc1ccccc1N1CCN(C(=O)C2CCN(S(=O)(=O)c3cccc4nonc34)CC2)CC1 | 6.3%
Cc1nn(CC(=O)NCC(C)c2ccccc2)c(=O)c2cc3ccccc3n12 (configuration not stated) | 243.9%[5.79 µM]
Cc1cc(Cn2cc3c4c(cccc42)[C@H](CC(C)C)N[C@H](C(=O)O)C3)no1 | i
O=C(c1nc(-c2ccc(F)cc2)c2cnccn12)N1CCN(c2ncccn2)CC1 | i
CC(C)(C)c1nc(C(=O)N2CCN(c3ncccn3)CC2)n2ccncc12 | 5.01µM*
COc1ccc(NC(=O)N2CC3CC(C2)[C@H]2CCCC(=O)N2C3)cc1OC (some centres not stated) | -10.9%
C=CCc1ccccc1OCCN(C)Cc1ncnn1CC | -12.7%
COc1cccc(NC(=O)C2CCN(C(=O)N3CC4CC(C3)[C@H]3CCCC(=O)N3C4)CC2)c1 (some centres not stated) | -12.0%
Cc1ncsc1CN1C(=O)CO[C@H](c2ccc(NC(=O)CC(C)C)cc2)[C@H]1CO | 5.3%[44.1 µM]
COc1ccc(-c2cnc3n2CC(C(=O)N(C)C)CC3)cc1 (configuration not stated) | 2.3%
CN(Cc1nccn1Cc1ccccc1)C(=O)CCc1ccc2c(c1)OCO2 | -9.7%
COC(=O)c1ccc(Cl)cc1NC(=O)N(Cc1ccc(C)o1)C1CCN(C(C)=O)CC1 | -21.4%
SMILES | Pf Dd2 inh
Cc1ccccc1Nc1c(-c2ccc(N3CCOCC3)cc2)nc2cccc(C)n12 | 10µM*
COc1ccc(C(=O)NCCn2cccc2-c2nc(-c3ccccc3)no2)cc1 | i
CN1C(=O)c2cncnc2OCC1CNC(=O)c1ccc(Cl)cc1 (configuration not stated) | -6.6%[44.1 µM]
O=C(c1ccco1)N1CCC(N2C(=O)C(OCC3CC3)C23CCOCC3)CC1 (configuration not stated) | -9.5%
O=C(NCc1cc2n(n1)CCNC2)C(c1ccccc1)C1CCCC1 (configuration not stated) | -29.8%
CC(C)(C)OC(=O)N1CCC(c2c(C(=O)N3CCN(Cc4ccccc4)CC3)cnn2-c2ccc(Cl)cc2)CC1 | 11.2µM*
N#C/C(=C\c1ccc(O)cc1)C(=O)NCC1CCCO1 (configuration not stated) | 19.5%
CCCS(=O)(=O)N1C[C@@H](C(=O)NC)[C@H](c2n[nH]c(C)n2)C1 | 25.4%
Cc1cccc(-c2nc(SCCCOc3cc(C)c(Cl)c(C)c3)n3[nH]c(=O)cc3n2)c1 | 18.1%
CCc1ncc(CN2CCCC23CCN(c2ccc(C(F)(F)F)cn2)CC3)cn1 | 7.94µM*
Cc1noc(C)c1-c1cc2cc(C(C)C)oc2c(N2CCN(C)C(=O)C2)n1 | -11.2%[44.1 µM]
Cc1ccc(C)c(N2CCN(C(=O)c3ccc4c(c3)c(C)c(C)n4C)CC2)c1 | 51.6%
CC(=O)Nc1ccc(CN2CCN3C(=O)N(Cc4ccc(C)cc4)C[C@H]3C2)cc1 | i
Cc1ccc(CN2CCC(CNC(=O)Nc3ccc(Cl)cc3)C2)cc1 (configuration not stated) | i
Cc1nnc2n1CCC(N(C)C(=O)c1cc(C3CC3)[nH]n1)CC2 (configuration not stated) | 16.3%
O=C(NCc1c[nH]c2ncccc12)c1ccc2ccccc2n1 | i
CCOC(=O)c1ccc(NC(=O)CC2Sc3ccc(C(F)(F)F)cc3NC2=O)cc1 (configuration not stated) | 39.8%[0.594 µM]
CCCSCCCNC(=O)c1ccc2c(c1)sc1nc(-c3ccc(OCC)cc3)cn12 | 3.55µM*
Cn1c(=O)cc(C(=O)NC2CCCc3c2[nH]c2ccccc32)c2ccccc21 (configuration not stated) | i
COc1cccc(-c2ccccc2NC(=O)C2CCN(Cc3ccc(F)cc3)CC2)c1 | 7.94µM*
CC(C)C[C@@H]1N[C@H](C(=O)NC2CC2)Cc2cn(Cc3nccn3C)c3cccc1c23 | 11.2µM*
C#CCN(C)Cc1nc(C2(O)CCN(CC3CC3)CC2)cs1 | i
Cc1ccc(CN2CCC(Cc3nc(-c4cccnc4)n[nH]3)C2)cc1C (configuration not stated) | i
